Data reported in PubChem BioAssay (Tox21).
Unmarked numbers belong to inactive results. Inconclusive results are not listed. A call without a number means that no potency is given here. The source made the active and inactive calls. Unless noted, calls come from the whole dose curve; as a rule, active = well fitted curve in the direction sought with a large enough effect in the repeat runs; inconclusive = weak or mixed curves; inactive = no such curve, though single readings can be large; an effect the other way counts as inactive or inconclusive.

Tests used:
[1] = qHTS assay to identify small molecule agonists of H2AX (AID 1224845; active = well fitted activation curve with a large enough effect in the signal ratio in the repeat runs, not every such curve was filed as active; the % refers to the signal ratio; note: potency is the fitted concentration of half-maximal effect)
How it was run: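 Wild-type CHO-K1 cells plated overnight, then exposed 3 hr at 37C to compounds at 15 concentrations (0.76% DMSO). Lysed, then HTRF anti-pH2AX(S139)-cryptate/anti-H2AX-d2 detection after 24 hr at room temperature; emissions 665 and 620 nm.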

[2] = qHTS assay to identify small molecule agonists of H2AX - cell viability counter screen (AID 1224847; calls by dose curve; note: nearly all actives have a fitted effect of over 30% in size; note: potency is the fitted concentration of half-maximal effect)
How it was run: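 Read-out: CellTiter-Glo luminescence, 30 min RT. Cells: wild-type CHO-K1, 1000/well, 10% FBS, plated overnight at 37C. Treatment: 15 concentrations, 3 hr, 37C, 0.76% DMSO.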

[3] = qHTS RealTime-Glo MT Cell Viability Assay in HepG2 cells - 24 hour (AID 1224867); note: nearly all actives have a fitted effect of over 50% in size; note: potency is the fitted concentration of half-maximal effect
How it was run: (§1)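 HepG2 cells (600/well) were dispensed with RealTime-Glo reagents, incubated 5 h at 37 °C, then treated with compounds in DMSO for up to 40 h. Nonlytic NanoLuc luminescence reflecting viable cells was read at each stated time point.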

[4] = qHTS RealTime-Glo MT Cell Viability Assay in HEK293 cells - 32 hour (AID 1224868); note: nearly all actives have a fitted effect of over 50% in size; note: potency is the fitted concentration of half-maximal effect
How it was run: (§2)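 HEK293 cells seeded with NanoLuc/prosubstrate reagent, rested 5 h at 37 C, then dosed and kept at 37 C up to 40 h. Nonlytic real-time luminescence from viable cells read at 0, 8, 16, 24, 32 and 40 h.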

[5] = A CellTox Green Cytotoxicity Assay to monitor cytotoxicity in HEK293 cells - 0 hour (AID 1224869); note: nearly all actives have a fitted effect of over 50% in size
How it was run: (§3)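 Nonlytic real-time cytotoxicity: HEK293 + CellTox Green reagent plated, 5 h preincubation, pintool compound addition (23 nL in DMSO), 37 C for 40 h, fluorescence measured at successive time points.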

[6] = A CellTox Green Cytotoxicity Assay to monitor cytotoxicity in HEK293 cells - 40 hour (AID 1224871); note: nearly all actives have a fitted effect of over 45% in size; note: potency is the fitted concentration of half-maximal effect
How it was run: as §3

[7] = qHTS RealTime-Glo MT Cell Viability Assay in HEK293 cells - 16 hour (AID 1224872); note: nearly all actives have a fitted effect of over 50% in size; note: potency is the fitted concentration of half-maximal effect
How it was run: as §2

[8] = qHTS RealTime-Glo MT Cell Viability Assay in HepG2 cells - 8 hour (AID 1224873); note: nearly all actives have a fitted effect of over 55% in size; note: potency is the fitted concentration of half-maximal effect
How it was run: (§4)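 HepG2 cells mixed with RealTime-Glo MT reagents (NanoLuc plus cell-permeant prosubstrate) were seeded at 600 cells/well, incubated 5 h at 37 C/5% CO2, then pinned with compounds in DMSO; nonlytic luminescence tracked viability during 40 h treatment.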

[9] = qHTS RealTime-Glo MT Cell Viability Assay in HEK293 cells - 40 hour (AID 1224874); settings: RealTime-Glo luminescence; max response: stronger effect = lower value; note: nearly all actives have a fitted effect of over 50% in size; note: potency is the fitted concentration of half-maximal effect
How it was run: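 Cells were seeded together with NanoLuc luciferase and a prosubstrate that viable cells reduce to a luciferase substrate. After a 5 h incubation at 37 C/5% CO2, compounds were added and luminescence was measured repeatedly during 40 h of treatment.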

[10] = A CellTox Green Cytotoxicity Assay to monitor cytotoxicity in HEK293 cells - 24 hour (AID 1224875); note: nearly all actives have a fitted effect of over 45% in size; note: potency is the fitted concentration of half-maximal effect
How it was run: as §3

[11] = A CellTox Green Cytotoxicity Assay to monitor cytotoxicity in HepG2 cells - 16 hour (AID 1224876); note: nearly all actives have a fitted effect of over 45% in size; note: potency is the fitted concentration of half-maximal effect
How it was run: (§5)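 Read-out is fluorescence of a cyanine dye excluded from live cells that stains DNA of dead HepG2 cells, with signal proportional to cytotoxicity. Plates were read at 0, 8, 16, 24, 32 and 40 h after compound addition.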

[12] = qHTS RealTime-Glo MT Cell Viability Assay in HepG2 cells - 32 hour (AID 1224877); note: nearly all actives have a fitted effect of over 55% in size; note: potency is the fitted concentration of half-maximal effect
How it was run: as §1

[13] = A CellTox Green Cytotoxicity Assay to monitor cytotoxicity in HepG2 cells - 24 hour (AID 1224878); note: nearly all actives have a fitted effect of over 45% in size; note: potency is the fitted concentration of half-maximal effect
How it was run: as §5

[14] = A CellTox Green Cytotoxicity Assay to monitor cytotoxicity in HepG2 cells - 40 hour (AID 1224879); note: nearly all actives have a fitted effect of over 40% in size; note: potency is the fitted concentration of half-maximal effect
How it was run: as §5

[15] = qHTS assay to identify small molecule agonists of the hypoxia (HIF-1) signaling pathway (AID 1224846; active = well fitted activation curve with a large enough effect in the signal ratio in the repeat runs, not every such curve was filed as active; the % refers to the signal ratio)
How it was run: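 Cell line: CellSensor HRE-bla ME-180; 2,000 cells/well; 0.5% dialyzed FBS; 5 h preincubation; DMSO compound pin transfer; 17 h, 37C, 5% CO2; CCF4-AM added; bla FRET signal scored for activation.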

[16] = qHTS assay to identify small molecule agonists of the estrogen related receptor (ERR) signaling pathway from Tox21 library (AID 1224849; calls by dose curve; note: nearly all actives have a fitted effect of over 15% in size); settings: ERR reporter cell line, ONE-Glo luciferase, 18 h; at 92.4 µM (top of the series) unless noted
How it was run: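 ERR cells, 6 h pre-incubation 37 C/5% CO2; cpd in DMSO pinned; 18 h 37 C; ONE-Glo added, 30 min RT; luminescence read. Agonist mode, qHTS.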

[17] = qHTS assay to identify small molecule antagonists of the estrogen related receptor (ERR) signaling pathway from Tox21 library (AID 1224848); note: nearly all actives have a fitted effect of over 50% in size
How it was run: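 Screening used an ERR reporter line supplied by NTP, exposed for 18 h at 37 C to library compounds delivered in DMSO. Signal was luciferase luminescence developed with ONE-Glo at room temperature for 30 min.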

[18] = qHTS RealTime-Glo MT Cell Viability Assay in HepG2 cells - 40 hour (AID 1224870); note: nearly all actives have a fitted effect of over 50% in size
How it was run: as §4

[19] = qHTS assay to identify small molecule agonists of the hypoxia (HIF-1) signaling pathway - cell viability counter screen (AID 1224844; calls by dose curve; note: nearly all actives have a fitted effect of over 50% in size; note: potency is the fitted concentration of half-maximal effect)
How it was run: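 ME-180 HRE-bla cells, 2,000/well, 0.5% dialyzed FBS; 5 hr settle, 17 hr compound at 37C/5% CO2; CCF4-AM reporter read first, then CellTiter-Glo luminescence after 30 min RT.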

Compound	Potency [1]	Potency [2]	Potency [3]	Potency [4]	Potency [5]	Potency [6]	Potency [7]	Potency [8]	Potency [9]	Potency [10]	Potency [11]	Potency [12]	Potency [13]	Potency [14]	outcome [15]	activity change, positive = activation [16]	Potency [17]	Potency [18]	max response [9]	Potency [19]
CC(C)COCC(CN(Cc1ccccc1)c1ccccc1)N1CCCC1 (configuration not stated)	49.2 µM (active)	43.8 µM (active)	23.9 µM (active)	10.7 µM (active)	inactive	21.3 µM (active)	8.49 µM (active)	23.9 µM (active)	10.7 µM (active)	23.9 µM (active)	21.3 µM (active)	21.3 µM (active)	23.9 µM (active)	19 µM (active)						
O=C1Cc2ccccc2N1c1c(Cl)cccc1Cl	inactive		inactive	24.5 µM (active)	inactive	inactive		inactive	21.9 µM (active)	inactive	inactive	inactive			inactive	-43.8%				
O=C(O)CCCCCCCCCCCBr	inactive	inactive	inactive	inactive	inactive	inactive	inactive	inactive		inactive	inactive	inactive	inactive	inactive	inactive		inactive	inactive	-7.89%	
CC(=O)[C@H]1[C@H](C#N)C[C@H]2[C@@H]3CC=C4C[C@@H](O)CC[C@]4(C)[C@H]3CC[C@@]21C	inactive		inactive		inactive	inactive	inactive	inactive		inactive	inactive	inactive	inactive	inactive		-13.1% [at 42.5 µM]		inactive		inactive
CCN(CC)CCNC(=O)COc1ccc(OC)cc1	inactive	inactive	inactive	inactive	inactive	inactive	inactive	inactive		inactive	inactive	inactive	inactive	inactive				inactive	13.7%	inactive
CN1C(=O)OC(C)(C)C1=O	inactive	inactive	inactive	inactive	inactive	inactive		inactive		inactive	inactive	inactive	inactive	inactive		4.82%		inactive	0.839%	inactive
Cc1ccc(OC(=O)c2ccccc2O)cc1			inactive	inactive	inactive	49 µM (active)	inactive	inactive		inactive	inactive	inactive	inactive	inactive	inactive	2.99%		inactive	-11.7%	inactive
C=CC(=O)[O-].C=CC(=O)[O-].[Zn+2]	inactive	inactive	inactive	inactive	inactive	inactive		inactive		inactive	inactive	inactive	inactive	inactive	inactive			inactive	0.547%	
CC1(CN2CCC(n3c(=O)[nH]c4ccccc43)CC2)OCc2ccccc2-n2cccc21 (configuration not stated)	inactive			19 µM (active)	inactive		10.7 µM (active)		19 µM (active)	inactive	inactive		inactive					inactive		23.9 µM (active)
CCCC(C(=O)OCCN(CC)CC)(c1ccccc1)c1ccccc1				21.3 µM (active)	inactive			inactive	21.3 µM (active)							-35.3% [at 42.5 µM]		inactive		
Nc1nc2ccc([N+](=O)[O-])cc2s1		inactive	inactive		inactive		inactive	inactive		inactive	49 µM (active)		43.6 µM (active)	43.6 µM (active)						
O=c1cc(-c2ccccc2)oc2cc(O)cc(O)c12	inactive				inactive	inactive		inactive		inactive	inactive									inactive
CC(=O)c1ccc([N+](=O)[O-])cc1	inactive	inactive	inactive	inactive	inactive			inactive		inactive	inactive	inactive	inactive	inactive	inactive	1.22%	inactive		11.2%	
Cc1cc(O)ccc1O		51 µM (active)	inactive		inactive			inactive			inactive		inactive	inactive		-73.6% (active)		inactive		
C=C(C)[C@@H]1CCC2=CCC[C@@H](C)[C@]2(C)C1		inactive	inactive	inactive	inactive	inactive	inactive	inactive		inactive					inactive	-7.47%	inactive	inactive	0.724%	inactive
O=C(OCC(O)CO)c1ccccc1Nc1ccnc2cc(Cl)ccc12 (configuration not stated)			inactive	8.49 µM (active)	inactive	inactive		inactive	8.49 µM (active)	inactive			inactive	inactive		-40.1% [at 42.5 µM]				inactive
CCOC(=O)c1ccc(C#Cc2ccc3c(c2)C(C)(C)CCS3)nc1			inactive		inactive	inactive		inactive		inactive	inactive		inactive	0.301 µM (active)	inactive			inactive		inactive
C=C1c2cccc(O)c2C(O)=C2C(=O)[C@]3(O)C(O)=C(C(N)=O)C(=O)[C@@H](N(C)C)[C@@H]3[C@@H](O)[C@H]12	inactive	inactive	inactive	inactive	inactive	inactive	inactive	inactive		inactive	inactive	inactive	inactive	inactive		-14.2% [at 42.5 µM]			3.62%	inactive
CN(C(=O)CN(CCO)CC(=O)N(C)C(C)(C)Cc1ccccc1)C(C)(C)Cc1ccccc1	inactive			19 µM (active)	inactive				19 µM (active)		23.9 µM (active)		23.9 µM (active)	23.9 µM (active)		-27.5% [at 42.5 µM]				inactive
